PubChem BioAssay (EPA / NIEHS)
Inconclusive results are not listed. Calls of active or inactive are those of the source. The calls were made as follows, unless noted: active = hit-call score of the fitted dose curve at least 0.9, where 1 is the maximum; inactive = score below 0.9.

How the values were obtained:
[1] = ACEA_ER_80hr: ACEA Biosciences xCELLigence Real-Time Cell Analysis on Estrogen Receptor Agonism for Proliferation (AID 2282667; active = hit-call score of the fitted dose curve at least 0.9, where 1 is the maximum); settings: T47D proliferation, impedance (xCELLigence), 80 h
How it was run: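 Cell-growth kinetics were measured by impedance in T47D cells treated continuously with compound (top 100 uM final, 1:4 steps, 8 points). Activity at 80 h was scored as signal gain over the DMSO baseline.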

[2] = ATG_CRE_CIS: Attagene CIS-FACTORIAL HepG2 Assay for human cAMP Responsive Element (CRE) binding protein 3 (AID 2282926); settings: HepG2 CRE cis-reporter, Attagene multiplexed mRNA; actives raise or lower the signal
How it was run: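 Cells carrying cis-regulated reporter constructs respond through their own endogenous factors. After 24 h treatment, RNA is reverse-transcribed, amplified, labelled and sized by capillary electrophoresis; up- and down-regulation are both scored against vehicle.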

[3] = target: CCAAT/enhancer-binding protein beta (Homo sapiens) (UniProt P17676); test: ATG_C_EBP_CIS: Attagene CIS-FACTORIAL HepG2 Assay for human CCAAT/Enhancer Binding Protein (C/EBP) beta (AID 2282927); settings: HepG2 Attagene cis-factorial transcription factor reporter; actives raise or lower the signal
How it was run: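 HepG2 transiently transfected with multiplexed reporter units under cis-regulatory promoters reporting endogenous C/EBPb activity. After 24 h exposure, reporter mRNA assayed by RT-PCR, fluorescent labelling, HpaI digestion and capillary electrophoresis; bidirectional fitting versus DMSO.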

[4] = ATG_CMV_CIS: Attagene CIS-FACTORIAL HepG2 Assay for human CMV (Internal Marker) (AID 2282928); settings: HepG2 CMV promoter reporter, transcription factor profiling; actives raise or lower the signal;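 also: endpoint acts as a background internal control marker rather than a target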
How it was run: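 Bidirectional fits against DMSO are applied to reporter mRNA, read by RT-PCR with capillary electrophoresis, from HepG2 cells exposed 24 h. The endpoint serves as an internal CMV background marker within the cis-factorial reporter panel.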

[5] = ATG_DR4_LXR_CIS: Attagene CIS-FACTORIAL HepG2 Assay for human Liver X Receptor (LXR), DR4 submotif (AID 2282929); settings: HepG2 Attagene DR4 cis-reporter, mRNA transcription; actives raise or lower the signal
How it was run: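 After transient transfection with multiplexed cis-promoter reporter units, HepG2 cells received test chemicals for 24 h. Reporter mRNA induction, detected by fluorescence after RT-PCR and capillary electrophoresis, was scored relative to DMSO.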

[6] = target: Aryl hydrocarbon receptor (Homo sapiens) (UniProt P35869); test: ATG_Ahr_CIS: Attagene CIS-FACTORIAL HepG2 Assay for human Aryl Hydrocarbon Receptor (Ahr) (AID 2282930); settings: HepG2 AhR cis-factorial reporter transcription; actives raise or lower the signal
How it was run: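 HepG2 cells transiently transfected with cis-element-driven multiplexed reporter units; endogenous AhR activity read as reporter mRNA 24 h after dosing, via RT-PCR, 6-FAM labelling, HpaI digestion and capillary electrophoresis. Bidirectional fit relative to DMSO.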

[7] = ATG_AP_1_CIS: Attagene CIS-FACTORIAL HepG2 Assay for human Activator Protein 1 (AP-1) (AID 2282931); settings: HepG2 Attagene cis-factorial AP-1 reporter mRNA; actives raise or lower the signal
How it was run: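 After 24 h incubation with test chemical, RNA from transfected HepG2 cells was reverse-transcribed, amplified, fluorescently labelled and digested before capillary electrophoresis. Reporters were driven by cis-regulatory promoters; activity fitted bidirectionally versus DMSO.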

[8] = ATG_BRE_CIS: Attagene CIS-FACTORIAL HepG2 Assay for human Bone Morphogenetic Protein (BMP) Response Element (BRE) (AID 2282933); settings: HepG2 BMP response element reporter, Attagene transcription factor profiling; actives raise or lower the signal
How it was run: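 HepG2 cells transiently transfected with multiplexed cis-element reporter units were dosed with chemical for 24 h. Reporter mRNA was measured by RT-PCR with fluorescent labelling, HpaI digestion and capillary electrophoresis; bidirectional fitting relative to DMSO.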

[9] = target: Retinoic acid receptor alpha (Homo sapiens) (UniProt P10276); test: ATG_DR5_RAR_CIS: Attagene CIS-FACTORIAL HepG2 Assay for human Retinoic Acid Receptor Alpha (RARE), DR5 submotif (AID 2282934); settings: HepG2 Attagene cis-factorial RARE DR5 reporter, mRNA; actives raise or lower the signal
How it was run: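 HepG2 cells transiently transfected with multiplexed reporter units; DR5 cis-element drives reporter through endogenous transcription factors. After 24 h dosing, reporter mRNA quantified by RT-PCR, fluorescent labeling, HpaI digestion and capillary electrophoresis; bidirectional fitting versus DMSO.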

[10] = target: Transcription factor E2F1 (Homo sapiens) (UniProt Q01094); test: ATG_E2F_CIS: Attagene CIS-FACTORIAL HepG2 Assay for human E2F Transcription Factor 1 (AID 2282935); settings: HepG2 Attagene cis-reporter, E2F reporter RNA transcripts; actives raise or lower the signal
How it was run: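 Transient MRTU transfection of HepG2; 24 h compound exposure; RNA → oligo(dT) RT → PCR → FAM label → HpaI cut → CE fluorescence. Gain/loss of signal fit against DMSO.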

[11] = ATG_E_Box_CIS: Attagene CIS-FACTORIAL HepG2 Assay for human Enhancer Box (E-box) (AID 2282936); settings: HepG2 E-box cis-reporter transcription, actives raise or lower the signal
How it was run: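 Transiently transfected HepG2, endogenous TF-driven reporters, 24 h dosing. Readout: RT-PCR plus capillary electrophoresis of fluorescent reporter fragments. Gain or loss of signal fitted bidirectionally against DMSO baseline.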

[12] = ATG_M_61_CIS: Attagene CIS-FACTORIAL HepG2 Assay for M61 Transcription Factor (Internal Marker) (AID 2282937); settings: HepG2 Attagene CIS-FACTORIAL M61 internal marker reporter; actives raise or lower the signal
How it was run: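 Using transiently transfected HepG2 liver cells, reporter transcript levels were assessed 24 h post-dosing by RT-PCR and capillary electrophoresis. Changes in either direction were fitted relative to DMSO controls.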

[13] = ATG_EGR_CIS: Attagene CIS-FACTORIAL HepG2 Assay for human Early Growth Response 1 (EGR1) (AID 2282938); settings: HepG2 Attagene CIS-FACTORIAL EGR reporter mRNA; actives raise or lower the signal
How it was run: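 Fluorescent capillary-electrophoresis signal of reporter cDNA fragments serves as read-out. HepG2 cells bear transiently transfected cis-promoter reporter units and are exposed 24 h; gain- or loss-of-signal is fitted against DMSO.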

[14] = ATG_M_19_CIS: Attagene CIS-FACTORIAL HepG2 Assay for M19 Transcription Factor (Internal Marker) (AID 2282939); settings: HepG2 Attagene CIS-FACTORIAL M19 internal marker reporter; actives raise or lower the signal
How it was run: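 HepG2 cells transiently transfected with cis-regulated multiple reporter transcription units were dosed for 24 h; reporter mRNA was quantified by RT-PCR, 6-FAM primer-extension labelling, HpaI digestion and capillary electrophoresis, with bidirectional fitting against DMSO baseline.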

[15] = ATG_ERE_CIS: Attagene CIS-FACTORIAL HepG2 Assay for Estrogen Response Element (ERE) (AID 2282940); settings: HepG2 ERE cis-reporter, Attagene RNA transcript; actives raise or lower the signal
How it was run: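 HepG2 cells transiently transfected with cis-promoter-driven multiplexed reporter transcription units report endogenous TF activity. After 24 h compound exposure, reporter mRNA is quantified by RT-PCR with capillary electrophoresis fluorescence; bidirectional fitting versus DMSO baseline.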

[16] = ATG_Ets_CIS: Attagene CIS-FACTORIAL HepG2 Assay for human Erythroblast Transformation Specific (ETS) (AID 2282941); settings: HepG2 ETS cis-reporter transcription, actives raise or lower the signal
How it was run: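 Endogenous transcription factor activity read as reporter mRNA via RT-PCR and capillary electrophoresis, with gain or loss fitted bidirectionally against DMSO. Human HepG2 liver cells, transiently transfected CIS reporter constructs, 24 h exposure.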

[17] = target: Hepatocyte nuclear factor 3-beta (Homo sapiens) (UniProt Q9Y261); test: ATG_FoxA2_CIS: Attagene CIS-FACTORIAL HepG2 Assay for human Forkhead box A2 (FOXA2) (AID 2282942); settings: HepG2 cis-reporter transcription factor activity, 24 h; actives raise or lower the signal
How it was run: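 Fluorescence signal of reporter cDNA fragments, separated by capillary electrophoresis, reflects endogenous transcription factor activity in transfected HepG2 after 24 h. Both increases and decreases fitted against DMSO.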

[18] = ATG_FoxO_CIS: Attagene CIS-FACTORIAL HepG2 Assay for human Forkhead box O (FoxO) (AID 2282943); settings: HepG2 Attagene cis-reporter, FoxO element, mRNA; actives raise or lower the signal
How it was run: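 HepG2 cells transiently transfected with cis-element-driven reporter units report endogenous FoxO activity. After 24 h chemical exposure, reporter mRNA quantified by RT-PCR, fluorescent labeling, HpaI digestion and capillary electrophoresis; bidirectional fit versus DMSO.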

[19] = ATG_GATA_CIS: Attagene CIS-FACTORIAL HepG2 Assay for human GATA Binding Protein (AID 2282944); settings: HepG2 GATA cis-element reporter, Attagene multiplex mRNA; actives raise or lower the signal
How it was run: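 HepG2 cells transiently transfected with multiplexed cis-element reporter units reflecting endogenous transcription factor activity; reporter mRNA measured after 24 h dosing by RT-PCR, 6-FAM labeling, HpaI digestion and capillary electrophoresis. Bidirectional fitting versus DMSO baseline.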

[20] = ATG_AP_2_CIS: Attagene CIS-FACTORIAL HepG2 Assay for human Activator Protein 2 (AP-2) (AID 2282932); settings: HepG2 AP-2 cis-reporter, Attagene transcription factor profiling; actives raise or lower the signal
How it was run: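 Read-out: fluorescent reporter mRNA via RT-PCR and capillary electrophoresis, 24 h post-dose in transiently transfected HepG2. Endogenous factors drive cis-promoter reporters; gain or loss of signal fitted bidirectionally against DMSO.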

Measured: AC50

Retinoic acid receptor alpha (Homo sapiens), sequence (P10276 whole entry, looked up): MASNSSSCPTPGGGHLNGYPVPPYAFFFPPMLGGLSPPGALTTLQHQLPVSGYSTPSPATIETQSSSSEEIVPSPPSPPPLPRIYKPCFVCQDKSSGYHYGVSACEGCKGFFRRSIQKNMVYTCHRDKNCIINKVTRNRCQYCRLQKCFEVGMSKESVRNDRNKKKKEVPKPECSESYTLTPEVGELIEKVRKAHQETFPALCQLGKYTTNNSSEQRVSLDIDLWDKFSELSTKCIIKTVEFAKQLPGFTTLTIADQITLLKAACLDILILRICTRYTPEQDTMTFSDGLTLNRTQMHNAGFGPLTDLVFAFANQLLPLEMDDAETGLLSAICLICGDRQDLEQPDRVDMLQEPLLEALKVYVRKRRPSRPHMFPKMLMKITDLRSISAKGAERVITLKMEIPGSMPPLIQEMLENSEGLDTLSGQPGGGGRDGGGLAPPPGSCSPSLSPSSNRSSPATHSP
Transcription factor E2F1 (Homo sapiens), sequence (Q01094 whole entry, looked up): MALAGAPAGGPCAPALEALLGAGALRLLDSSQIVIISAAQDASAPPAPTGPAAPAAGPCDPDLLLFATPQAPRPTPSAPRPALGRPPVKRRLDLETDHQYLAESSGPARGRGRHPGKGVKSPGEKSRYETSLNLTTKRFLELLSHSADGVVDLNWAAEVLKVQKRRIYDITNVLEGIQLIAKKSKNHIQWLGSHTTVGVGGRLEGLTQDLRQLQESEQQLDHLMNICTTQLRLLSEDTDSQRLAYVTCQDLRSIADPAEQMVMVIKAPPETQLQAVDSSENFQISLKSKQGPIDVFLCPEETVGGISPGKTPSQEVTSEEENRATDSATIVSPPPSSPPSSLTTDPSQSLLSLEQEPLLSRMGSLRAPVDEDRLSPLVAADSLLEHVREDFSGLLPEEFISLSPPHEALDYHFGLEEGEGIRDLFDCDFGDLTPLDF
CCAAT/enhancer-binding protein beta (Homo sapiens), sequence (P17676 whole entry, looked up): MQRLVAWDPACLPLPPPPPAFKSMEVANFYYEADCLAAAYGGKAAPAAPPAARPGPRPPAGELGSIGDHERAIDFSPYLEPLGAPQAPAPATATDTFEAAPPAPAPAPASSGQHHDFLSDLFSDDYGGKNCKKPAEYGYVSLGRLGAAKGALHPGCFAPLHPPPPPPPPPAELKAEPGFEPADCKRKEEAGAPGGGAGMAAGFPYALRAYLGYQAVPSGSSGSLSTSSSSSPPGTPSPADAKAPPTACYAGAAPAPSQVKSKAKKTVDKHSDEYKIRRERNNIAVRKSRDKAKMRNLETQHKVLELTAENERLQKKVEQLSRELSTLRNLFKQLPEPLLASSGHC
Hepatocyte nuclear factor 3-beta (Homo sapiens), sequence (Q9Y261 whole entry, looked up, the tested form may be a part): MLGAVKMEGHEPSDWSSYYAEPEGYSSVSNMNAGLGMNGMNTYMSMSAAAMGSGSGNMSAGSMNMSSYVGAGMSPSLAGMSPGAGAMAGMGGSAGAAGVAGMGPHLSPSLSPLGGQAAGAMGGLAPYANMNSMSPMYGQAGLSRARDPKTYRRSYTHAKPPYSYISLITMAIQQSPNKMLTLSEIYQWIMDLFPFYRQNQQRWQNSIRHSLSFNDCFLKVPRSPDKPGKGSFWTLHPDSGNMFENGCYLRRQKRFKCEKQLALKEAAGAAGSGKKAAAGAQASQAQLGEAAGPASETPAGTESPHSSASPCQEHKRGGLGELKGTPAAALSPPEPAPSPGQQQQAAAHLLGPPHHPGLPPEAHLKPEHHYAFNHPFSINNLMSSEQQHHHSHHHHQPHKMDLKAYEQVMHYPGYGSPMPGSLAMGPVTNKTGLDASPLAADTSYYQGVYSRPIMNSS
Aryl hydrocarbon receptor (Homo sapiens), sequence (P35869 whole entry, looked up): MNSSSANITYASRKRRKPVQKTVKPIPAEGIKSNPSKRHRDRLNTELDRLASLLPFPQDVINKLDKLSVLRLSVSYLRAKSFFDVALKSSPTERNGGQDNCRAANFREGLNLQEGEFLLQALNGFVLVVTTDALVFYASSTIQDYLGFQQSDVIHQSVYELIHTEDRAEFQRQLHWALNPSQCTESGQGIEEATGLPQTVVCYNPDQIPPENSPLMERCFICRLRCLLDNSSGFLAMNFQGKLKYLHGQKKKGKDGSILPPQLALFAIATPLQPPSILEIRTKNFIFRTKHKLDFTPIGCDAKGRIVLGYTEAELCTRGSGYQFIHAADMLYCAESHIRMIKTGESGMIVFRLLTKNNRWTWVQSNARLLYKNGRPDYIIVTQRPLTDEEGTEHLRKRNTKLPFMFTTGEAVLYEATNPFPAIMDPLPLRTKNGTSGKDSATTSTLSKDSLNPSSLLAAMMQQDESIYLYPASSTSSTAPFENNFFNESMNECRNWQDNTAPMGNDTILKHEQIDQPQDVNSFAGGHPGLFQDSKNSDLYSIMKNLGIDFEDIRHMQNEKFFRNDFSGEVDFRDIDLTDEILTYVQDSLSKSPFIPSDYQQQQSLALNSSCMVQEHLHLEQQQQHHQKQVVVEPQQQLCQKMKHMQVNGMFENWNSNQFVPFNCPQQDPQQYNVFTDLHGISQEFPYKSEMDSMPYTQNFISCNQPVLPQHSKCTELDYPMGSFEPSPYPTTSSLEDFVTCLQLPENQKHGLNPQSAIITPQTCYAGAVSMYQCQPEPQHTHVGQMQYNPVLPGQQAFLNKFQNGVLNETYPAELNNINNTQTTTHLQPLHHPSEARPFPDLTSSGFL

CCCCOCCOCCOC(C)=O
not listed: [20]
inactive: all other assays above

CN(C)c1ccc2nc3ccc(=[N+](C)C)cc-3sc2c1
active: [4] 1.69 µM | [6] 5.2 µM | [7] 19.8 µM | [8] 12.2 µM | [11] 16.7 µM
not listed: [19] | [20]
inactive: all other assays above

COc1cc(C)ccc1O
not listed: [8] | [10] | [15]
inactive: all other assays above

CCCCCC(=O)OCC
not listed: [8]
inactive: all other assays above

C=C[Si](OCCOC)(OCCOC)OCCOC
not listed: [8] | [10]
inactive: all other assays above

[Cl][Eu]([Cl])[Cl]
active: [15] 51.6 µM
not listed: [8]
inactive: all other assays above

CCCCCCCCCCCCc1ccc(O)cc1
active: [1] 0.35 µM | [15] 0.146 µM
not listed: [8] | [17] | [20]
inactive: all other assays above
